Assay results as given in PubChem BioAssay (NCATS).
Inconclusive results are not listed. The source made the active and inactive calls. Unless noted, calls come from the whole dose curve; as a rule, active = well fitted curve in the direction sought with a large enough effect; inconclusive = small, poorly fitted or top-dose-only effect, or another doubt; inactive = no such curve, though single readings can be large; an effect the other way counts as inactive or inconclusive.

What was measured:
[1] = target: Tumor susceptibility gene 101 protein (Homo sapiens) (UniProt Q99816); test: qHTS Assay for Iinhibitors of HIV-1 Budding by Blocking the Interaction of PTAP/TSG101: Hit Validation (AID 651600); note: nearly all actives have a fitted effect of over 70% in size; note: potency is the fitted concentration of half-maximal effect; for activity change, negative = inhibition: % is set by controls: 0 for no effect and ±100 for the full control effect
Outline: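 Fluorescence polarization binding assay: Tsg101 binding domain (10 uM final) pre-dispensed with compounds, then FITC-labeled PTAP-motif peptide (50 nM final) added; 20 min at r.t. in HEPES pH 7.5 buffer with NaCl, Tween 20, EDTA, TCEP.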

[2] = target: Rap guanine nucleotide exchange factor 3 (Homo sapiens) (UniProt O95398); test: Confirmatory qHTS for antagonist of cAMP-regulated guanine nucleotide exchange factor 3 (EPAC1) (AID 1645880); conditions: EPAC1 Rap1B-BODIPY-GDP exchange, fluorescence; activity, negative = inhibition: at 115 µM (top of the series); note: nearly all actives have a fitted effect of over 55% in size; note: potency is the fitted concentration of half-maximal effect;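 for activity, negative = inhibition: plate controls were DMSO only for no effect and full effect of the ATA control for full effect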
Outline: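 Nucleotide exchange uses 100 nM EPAC1, 250 nM RAP1B-BODIPY-GDP and 50 uM GDP, with compounds in a concentration-titration series. After 5 min at room temperature, fluorescence (480 nm ex/540 nm em) is read every 5 min for 30 min. Data are normalized to control ATA and DMSO.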

[3] = target: Rap guanine nucleotide exchange factor 3 (Homo sapiens) (UniProt O95398); test: Confirmatory qHTS for agonist of cAMP-regulated guanine nucleotide exchange factor 3 (EPAC1) (AID 1645881); note: nearly all actives have a fitted effect of over 75% in size; note: potency is the fitted concentration of half-maximal effect;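 for activation: EPAC1 catalysed release of BODIPY-GDP from Rap1B seen as fluorescence loss; 100% = effect of cAMP agonist control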
[4] = target: Rap guanine nucleotide exchange factor 4 (Homo sapiens) (UniProt Q8WZA2); test: Confirmatory qHTS for agonist of cAMP-regulated guanine nucleotide exchange factor 4 (EPAC2) (AID 1645884);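 note: nucleotide exchange releases bodipy-GDP from Rap1 and this lowers its fluorescence; nearly all actives have a fitted effect of over 65% in size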; note: potency is the fitted concentration of half-maximal effect
[5] = target: Rap guanine nucleotide exchange factor 4 (Homo sapiens) (UniProt Q8WZA2); test: Confirmatory qHTS for antagonist of cAMP-regulated guanine nucleotide exchange factor 4 (EPAC2) (AID 1645885); note: nearly all actives have a fitted effect of over 25% in size; note: potency is the fitted concentration of half-maximal effect
[6] = target: Rap guanine nucleotide exchange factor 3 (Homo sapiens) (UniProt O95398); test: Counterscreen qHTS for antagonist of cAMP-regulated guanine nucleotide exchange factor 3 (EPAC1) (AID 1645888);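 note: fluorescence loss as bound BODIPY-GDP is released from Rap1B; % of control where 0% means no effect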
Outline: (§1)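 Rap1B–BODIPY-GDP (250 nM) with 50 uM GDP; compounds pin-transferred to 9.74 nM–152 uM final (activator) or from 7.32 nM upwards (inhibitor). Fluorescence Ex/Em 480/540 nm read at 5 and 30 min, then after adding cAMP or buffer, at room temperature.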

[7] = target: Rap guanine nucleotide exchange factor 3 (Homo sapiens) (UniProt O95398); test: Counterscreen qHTS for agonist of cAMP-regulated guanine nucleotide exchange factor 3 (EPAC1) (AID 1645889); note: nearly all actives have a fitted effect of over 40% in size; note: potency is the fitted concentration of half-maximal effect; for activation: % of control where 0% means no effect
Outline: as §1

[8] = qHTS for Inhibitors of Plasmodium falciparum (DD2) proliferation (AID 504314);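 note: parasite DNA measured by SYBR Green fluorescence after red cell lysis; plate controls were DMSO vehicle for no effect and artemisinin wells for full effect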
Outline: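 Quantitative HTS growth inhibition: SYBR Green I binding to parasite DNA after 72 h drug exposure of infected erythrocytes (0.3% parasitemia, 2.5% hematocrit). Signals normalized per plate to inhibitor and vehicle wells.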

[9] = qHTS for Inhibitors of Plasmodium falciparum (GB4) proliferation (AID 504315);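 note: 0% = DMSO vehicle and -100% = 0.29 µM artemisinin control; nearly all actives have a fitted effect of over 50% in size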
Outline: (§2)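 Erythrocytes infected with P. falciparum line (0.3% parasitemia, 2.5% hematocrit final) incubated with compounds 72 h at 37 °C, 5% CO2; SYBR Green lysis buffer added, fluorescence read next day. Normalized to 0.29 uM artemisinin and DMSO.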

[10] = qHTS for Inhibitors of Plasmodium falciparum (7G8) proliferation (AID 504316);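 note: 0% = DMSO vehicle and -100% = 0.29 µM artemisinin full kill; nearly all actives have a fitted effect of over 65% in size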
Outline: as §2

[11] = qHTS for Inhibitors of Plasmodium falciparum (HB3) proliferation (AID 504318);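 note: 0% = DMSO vehicle and -100% = artemisinin control; nearly all actives have a fitted effect of over 60% in size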
Outline: as §2

[12] = qHTS for Inhibitors of Plasmodium falciparum (CP250) proliferation (AID 504320);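 note: plate controls were DMSO vehicle for no effect and 0.29 µM artemisinin control for full effect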
Outline: as §2

[13] = AP1 Signaling Pathway (AID 357; active = well fitted curve in either direction with a large enough effect, not every such curve was filed as active;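 note: ME-180 reporter cells stimulated with EGF at its EC50 level; % is set by controls: 0 for no effect and ±100 for the full control effect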); conditions: ME-180 AP-1-bla reporter, EGF-induced, beta-lactamase ratio, 5 h; at 7.69 µM (top of the series) unless noted
Outline: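 Cells are seeded overnight, exposed to compound titrations and an EC50 level of EGF for 5 hours at 37 °C, then loaded with CCF4 dye for 2.5 hours. Beta-lactamase activity under the AP-1 element is read as a blue/green ratio.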

[14] = NFAT Signaling Pathway (AID 444; active = well fitted curve in either direction with a large enough effect, not every such curve was filed as active;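 note: carbachol stimulus at about its EC50 of 1 µM final; % is set by controls: 0 for no effect and ±100 for the full control effect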); conditions: Jurkat NFAT-bla M1, carbachol, beta-lactamase ratio, 5 h; at 7.69 µM (top of the series) unless noted
Outline: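 Jurkat cells with NFAT-driven β-lactamase reporter and co-expressed M1 receptor, stimulated with carbachol (final 1 uM, ~EC50), compound titration, 5 h at 37 °C. CCF4 loaded 1 h at RT; 460/530 nm ratio gave %activity and AC50.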

[15] = Stat Signaling Pathway (AID 446; active = well fitted curve in either direction with a large enough effect, not every such curve was filed as active;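 note: ME-180 cervical cancer cells given 40 pM IL-6 alongside compound; SIE-controlled beta-lactamase reporter measured as 460/530 nm FRET emission ratio; % is set by controls: 0 for no effect and ±100 for the full control effect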)
Outline: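 Screening format detects activators and inhibitors alike: ME-180 SIE-bla cells stimulated at 40 pM IL-6 for 5 hrs with compound, then dual-emission beta-lactamase read at 405 nm excitation.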

[16] = target: Glucocorticoid receptor (Homo sapiens) (UniProt P04150); test: GR-GFP Redistribution (AID 450;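 active = compounds whose dose series gives a full or clear partial fitted curve of increased nuclear translocation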; note: potency is the fitted concentration of half-maximal effect); conditions: U2OS GR-GFP nuclear translocation, laser cytometry, 2 h
Glucocorticoid receptor (Homo sapiens), sequence (P04150 whole entry, looked up): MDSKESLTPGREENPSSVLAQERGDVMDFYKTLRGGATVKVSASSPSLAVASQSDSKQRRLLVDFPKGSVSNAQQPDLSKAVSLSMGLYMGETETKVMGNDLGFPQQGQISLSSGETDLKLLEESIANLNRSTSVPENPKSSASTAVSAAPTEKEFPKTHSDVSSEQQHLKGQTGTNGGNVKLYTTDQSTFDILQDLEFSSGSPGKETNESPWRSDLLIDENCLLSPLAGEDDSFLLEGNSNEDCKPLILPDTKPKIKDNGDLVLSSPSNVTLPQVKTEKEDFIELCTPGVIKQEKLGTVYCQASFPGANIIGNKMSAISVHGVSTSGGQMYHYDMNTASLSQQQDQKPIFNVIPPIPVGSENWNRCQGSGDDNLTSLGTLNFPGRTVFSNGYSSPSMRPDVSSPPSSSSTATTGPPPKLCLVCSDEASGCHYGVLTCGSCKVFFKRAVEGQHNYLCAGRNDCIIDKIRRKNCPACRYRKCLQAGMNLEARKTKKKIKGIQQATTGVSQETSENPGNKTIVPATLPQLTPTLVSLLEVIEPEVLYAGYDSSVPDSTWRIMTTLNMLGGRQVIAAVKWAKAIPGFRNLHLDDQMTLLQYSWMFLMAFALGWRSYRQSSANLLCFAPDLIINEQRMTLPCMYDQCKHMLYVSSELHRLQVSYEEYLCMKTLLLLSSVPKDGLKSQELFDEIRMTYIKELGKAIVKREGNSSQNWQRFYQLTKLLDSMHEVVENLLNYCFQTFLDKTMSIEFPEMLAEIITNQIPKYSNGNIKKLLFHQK

Rap guanine nucleotide exchange factor 4 (Homo sapiens), sequence (Q8WZA2 whole entry, looked up): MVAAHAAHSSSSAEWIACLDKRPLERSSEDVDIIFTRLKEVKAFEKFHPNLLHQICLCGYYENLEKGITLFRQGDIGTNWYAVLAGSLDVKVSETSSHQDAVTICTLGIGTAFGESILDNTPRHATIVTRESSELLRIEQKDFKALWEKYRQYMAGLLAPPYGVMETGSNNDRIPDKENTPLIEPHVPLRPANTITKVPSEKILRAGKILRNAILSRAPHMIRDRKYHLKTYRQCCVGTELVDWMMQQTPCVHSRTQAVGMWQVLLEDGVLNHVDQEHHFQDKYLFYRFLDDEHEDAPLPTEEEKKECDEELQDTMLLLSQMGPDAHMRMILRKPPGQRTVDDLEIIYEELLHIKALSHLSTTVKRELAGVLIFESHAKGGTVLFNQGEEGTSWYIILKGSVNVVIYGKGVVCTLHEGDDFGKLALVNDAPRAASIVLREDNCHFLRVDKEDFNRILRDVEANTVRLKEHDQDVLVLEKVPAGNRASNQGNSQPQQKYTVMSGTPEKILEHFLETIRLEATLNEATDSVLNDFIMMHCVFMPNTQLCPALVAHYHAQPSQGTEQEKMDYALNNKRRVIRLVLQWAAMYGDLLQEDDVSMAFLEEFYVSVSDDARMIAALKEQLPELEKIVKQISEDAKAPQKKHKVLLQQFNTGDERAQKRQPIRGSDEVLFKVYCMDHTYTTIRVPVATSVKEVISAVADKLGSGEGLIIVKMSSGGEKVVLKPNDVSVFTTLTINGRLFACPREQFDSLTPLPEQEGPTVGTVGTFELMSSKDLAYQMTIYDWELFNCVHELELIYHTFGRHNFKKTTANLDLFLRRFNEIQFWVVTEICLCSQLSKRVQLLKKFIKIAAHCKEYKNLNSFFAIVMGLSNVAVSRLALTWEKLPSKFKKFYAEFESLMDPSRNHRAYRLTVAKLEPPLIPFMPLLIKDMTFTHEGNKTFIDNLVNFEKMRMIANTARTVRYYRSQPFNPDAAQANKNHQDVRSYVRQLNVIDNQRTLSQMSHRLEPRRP
Rap guanine nucleotide exchange factor 3 (Homo sapiens), sequence (O95398 whole entry, looked up): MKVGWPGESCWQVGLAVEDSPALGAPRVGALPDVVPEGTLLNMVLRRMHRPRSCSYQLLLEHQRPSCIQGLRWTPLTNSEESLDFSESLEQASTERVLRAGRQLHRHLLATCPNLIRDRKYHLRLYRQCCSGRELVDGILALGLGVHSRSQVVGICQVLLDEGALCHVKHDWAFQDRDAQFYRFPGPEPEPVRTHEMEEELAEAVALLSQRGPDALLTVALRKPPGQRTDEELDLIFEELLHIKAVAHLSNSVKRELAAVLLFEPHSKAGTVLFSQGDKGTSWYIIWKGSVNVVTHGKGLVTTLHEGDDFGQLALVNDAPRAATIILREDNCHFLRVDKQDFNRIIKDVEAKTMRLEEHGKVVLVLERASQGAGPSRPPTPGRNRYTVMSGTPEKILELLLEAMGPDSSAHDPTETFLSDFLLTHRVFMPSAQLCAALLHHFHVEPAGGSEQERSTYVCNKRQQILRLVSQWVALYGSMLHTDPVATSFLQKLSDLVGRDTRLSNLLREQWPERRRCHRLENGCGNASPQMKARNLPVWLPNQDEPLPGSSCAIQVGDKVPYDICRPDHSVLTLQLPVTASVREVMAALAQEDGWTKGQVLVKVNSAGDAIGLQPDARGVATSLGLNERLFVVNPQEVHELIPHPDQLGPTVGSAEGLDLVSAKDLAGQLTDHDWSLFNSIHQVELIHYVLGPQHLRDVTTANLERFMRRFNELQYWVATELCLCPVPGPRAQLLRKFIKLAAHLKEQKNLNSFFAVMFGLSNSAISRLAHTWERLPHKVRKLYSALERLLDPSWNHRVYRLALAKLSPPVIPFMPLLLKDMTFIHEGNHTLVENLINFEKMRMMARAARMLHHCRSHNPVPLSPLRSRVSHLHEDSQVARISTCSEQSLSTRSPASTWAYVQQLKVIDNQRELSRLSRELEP
Tumor susceptibility gene 101 protein (Homo sapiens), sequence (Q99816 whole entry, looked up, the tested form may be a part): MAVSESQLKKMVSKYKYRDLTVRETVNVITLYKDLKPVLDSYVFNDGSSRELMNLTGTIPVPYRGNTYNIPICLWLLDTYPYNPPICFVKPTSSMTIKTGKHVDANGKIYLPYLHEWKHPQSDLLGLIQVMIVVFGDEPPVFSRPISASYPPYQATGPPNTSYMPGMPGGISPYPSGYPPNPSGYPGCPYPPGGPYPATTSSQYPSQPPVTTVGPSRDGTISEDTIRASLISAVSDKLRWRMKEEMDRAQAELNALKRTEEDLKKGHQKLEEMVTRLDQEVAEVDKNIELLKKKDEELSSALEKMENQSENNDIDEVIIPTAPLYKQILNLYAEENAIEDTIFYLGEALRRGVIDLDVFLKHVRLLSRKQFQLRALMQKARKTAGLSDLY

N#CC(C(=O)NCc1ccccc1)c1nc2ccccc2nc1N1CCCC1 (stereo unspecified)
inactive: Potency [1] | Potency [2] | Potency [6] | Potency [7]
active: Potency [3] 100 µM | Potency [4] 89.1 µM | Potency [5] 75.7 µM

Cc1cc(=O)oc2ccc(OC(=O)CN3C(=O)c4cccc([N+](=O)[O-])c4C3=O)cc12
inactive: Potency [1] | Potency [2] | Potency [3] | Potency [4] | Potency [5] | Potency [6] | Potency [7]

CSC1=NSC2=NC(=O)/C(=C/c3coc4ccccc4c3=O)C(=N)N12
active: Potency [1] 18.3 µM | Potency [3] 89.1 µM | Potency [4] 100 µM | Potency [7] 39.8 µM
inactive: Potency [2] | Potency [5] | Potency [6]

CSC1=NSC2=NC(=O)/C(=C\c3coc4ccccc4c3=O)C(=N)N12
active: Potency [1] 5.17 µM | Potency [3] 89.1 µM | Potency [4] 100 µM | Potency [5] 16.9 µM | Potency [7] 44.7 µM
inactive: Potency [2] | Potency [6]

CCN1C(=O)N(S(=O)(=O)C(F)(F)F)[C@@H](c2ccccc2)C(C(=O)OC)=C1C
inactive: outcome [8] | outcome [9] | outcome [10] | outcome [11] | outcome [12] | Potency [2] | Potency [3] | Potency [4] | Potency [5] | Potency [6] | Potency [7]

CN(C)c1ccc(/C=C(\C#N)C(=O)Nc2nc3c(s2)CCN(Cc2ccccc2)C3)cc1
active: Potency [3] 100 µM | Potency [4] 100 µM
inactive: Potency [1] | Potency [2] | Potency [5] | Potency [6]

COCCn1c(N)c(C(=O)NCC2CCCO2)c2nc3ccccc3nc21 (stereo unspecified)
inactive: activity change, negative = inhibition [13] -8.13% [at 17.2 µM] | activity change, negative = inhibition [14] 8.7% [at 17.2 µM] | outcome [15] | Potency [16] > 20.6 µM | Potency [2] | Potency [3] | Potency [4] | Potency [5] | Potency [6]

Cc1cccc(N2C(=O)c3cccc4c(N(C)CCO)ccc(c34)C2=O)c1
inactive: Potency [2] | Potency [5] | Potency [6]
active: Potency [1] 3.66 µM | Potency [3] 89.1 µM | Potency [4] 100 µM | Potency [7] 39.8 µM

COc1cccc(NC(=O)/C(C#N)=C/c2ccc(-c3ccc(C)cc3)o2)c1
inactive: Potency [1] | Potency [2] | Potency [3] | Potency [4] | Potency [5] | Potency [6]

COC(=O)C1=C(C(=O)OC)[C@@H]2N(Cc3ccccc3)c3ccccc3[C@@]23C[C@@H](C(=O)OC)N=C3N1
inactive: outcome [8] | outcome [9] | outcome [10] | outcome [11] | outcome [12] | Potency [2] | Potency [3] | activation [4] 0% [at 17.1 µM, percent relative to cAMP agonist control] | Potency [5] | activity change, negative = inhibition [6] 17% [at 30.8 µM]

c1ccc(-c2cn3nc(-c4ccccc4)c(-c4ccccc4)nc3n2)cc1
inactive: Potency [1] | Potency [2] | Potency [3] | activation [4] 8.73% [at 17.1 µM, percent relative to cAMP agonist control] | Potency [5] | activity change, negative = inhibition [6] 14.3% [at 30.8 µM] | activation [7] 16.7% [at 30.8 µM]

O=[N+]([O-])c1ccc(Sc2cccc[n+]2[O-])c2nonc12
inactive: Potency [3] | activation [4] 3.05% [at 17.1 µM, percent relative to cAMP agonist control] | Potency [5] | activity change, negative = inhibition [6] -8.92% [at 30.8 µM] | activation [7] 9.42% [at 30.8 µM]
active: Potency [1] 18.3 µM | Potency [2] 31.6 µM

COc1ccc(CNC(=O)C(C#N)c2nc3ccccc3nc2N2CCCC2)cc1 (stereo unspecified)
inactive: Potency [2] | Potency [3] | Potency [4] | Potency [5] | Potency [6] | Potency [7]
active: Potency [1] 9.19 µM

Cc1cc2nc3c(=O)n(C4CCCCC4)c(=O)[nH]c3nc2cc1N
active: Potency [1] 0.651 µM | Potency [3] 56.2 µM | Potency [4] 56.2 µM | Potency [7] 25.1 µM
inactive: Potency [2] | Potency [5] | Potency [6]

CCOC(=O)c1cc2n(c1/N=C/N(C)C)-c1ccccc1C2=O
active: Potency [1] 5.8 µM
inactive: Potency [2] | Potency [3] | activation [4] 6.24% [at 17.1 µM, percent relative to cAMP agonist control] | Potency [5] | activity change, negative = inhibition [6] 1.53% [at 30.8 µM]

C/C(=N\NC(=O)CC#N)c1cc2ccc(O)cc2oc1=O
inactive: Potency [2] | Potency [3] | activation [4] 2.05% [at 17.1 µM, percent relative to cAMP agonist control] | Potency [5] | activation [7] -21% [at 30.8 µM]

COc1ccc(N2CCOCC2)c(NC(=O)c2cccc3ccccc23)c1
inactive: Potency [2] | Potency [3] | activation [4] 5.58% [at 17.1 µM, percent relative to cAMP agonist control] | Potency [5] | activation [7] 22.6% [at 30.8 µM]
